# Shown are actives, neighbours in structure and some others; about 7.3% of the full set was active somewhere.
# SMN2 splice enh = enhancers of SMN2 splice variant expression. HEK293 SMN2-luciferase splicing reporter, luminescence, 30-36 h. Potency, µM (highest dose often 46.1 µM), inactives show at the top dose activity change, positive = activation, usual class: activators. hit rate 2.8% among 210,000; further: % of control where 0% means no effect; nearly all actives have a fitted effect of over 55% in size
#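 qHTS luciferase splicing reporter: luminescence rises when SMN2 exon 7 is included in transfected HEK293 cells. Compound exposure lasted 30-36 h at 37C, with 4.5 mM final sodium butyrate as control, followed by a ONE-Glo read.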
# Rab9 prom act = activators of Rab9 promoter; Potency, µM (top dose mostly 9.22 µM), without a hit: at the top dose activation, negative = inhibition, hits mostly activators; AID 485297; hit rate 2.8% among 320,000; Huh7 Rab9 promoter-luciferase reporter, luminescence, 24 h; further: % of control where 0% means no effect; nearly all actives have a fitted effect of over 60% in size
#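 Rab9 promoter-driven luciferase in stably transfected Huh7 cells; 1500 cells/well rested 2 h, exposed to compound in DMSO for 24 h at 37 °C, 5% CO2. Luminescence read 10 min after adding luciferase reagent at ambient temperature.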
# ELG1 genotox = genotoxicity induction in ELG1-luciferase HEK293T cells; hit rate 1.3% among 330,000; Potency, µM (doses to about 46 µM), for inactives: at the highest dose activity change, positive = activation, actives largely listed as activators; HEK293T ELG1-luciferase reporter, luminescence, 16 h; further: % of control where 0% means no effect; nearly all actives have a fitted effect of over 60% in size
#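 16 hr compound incubation (37 °C, 5% CO2) of HEK293T cells carrying luciferase-tagged ELG1; luciferase then measured by ONE-Glo luminescence after 30 min at RT.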
# uPA surface inh = inhibitors of cell surface uPA generation | hit rate 0.31% among 330,000 | cell surface uPA generation assay, qHTS | Potency, µM (titrated, usually from 38.3 µM), for inactives: at the top dose activity change, negative = inhibition, most hits filed as inhibitors | AID 540303; active means well fitted inhibition curve with a large enough effect; inconclusive means small, poorly fitted or top-dose-only effect; inactive means no such curve, though single readings can be large or run the other way; tested in mouse RAW 264.7 cells; further: on the % scale 0 is the no-effect control and ±100 the full control effect; nearly all actives have a fitted effect of over 55% in size
# FLuc modulator = firefly luciferase modulation, counter-screen for miR-21 project; P08659; purified FLuc, Km substrates, luminescence inhibition; Potency, µM (highest dose often 57.5 µM), for inactives: at the highest dose activity change, negative = inhibition, actives largely listed as inhibitors; hit rate 6.9% among 360,000; AID 588342;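 further: plate controls were vehicle for no effect and reference inhibitor for full effect; nearly all actives have a fitted effect of over 55% in size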
# Target sequence (P08659 whole entry, looked up): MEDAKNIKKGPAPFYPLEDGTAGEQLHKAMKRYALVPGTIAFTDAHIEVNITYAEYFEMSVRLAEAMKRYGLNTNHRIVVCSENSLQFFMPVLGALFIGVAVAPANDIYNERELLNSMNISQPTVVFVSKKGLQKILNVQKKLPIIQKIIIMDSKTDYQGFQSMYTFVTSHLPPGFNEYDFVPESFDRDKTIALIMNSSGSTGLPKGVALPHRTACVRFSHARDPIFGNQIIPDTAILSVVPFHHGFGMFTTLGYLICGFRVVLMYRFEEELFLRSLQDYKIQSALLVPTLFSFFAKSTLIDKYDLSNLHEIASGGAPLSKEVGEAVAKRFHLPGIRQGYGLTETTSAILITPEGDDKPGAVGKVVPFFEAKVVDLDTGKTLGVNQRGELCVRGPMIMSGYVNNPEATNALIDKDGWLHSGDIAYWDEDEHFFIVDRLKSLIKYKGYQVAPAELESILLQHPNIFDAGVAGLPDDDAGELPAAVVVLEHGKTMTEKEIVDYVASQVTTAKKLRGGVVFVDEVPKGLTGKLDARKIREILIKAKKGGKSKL
#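 Purified P. pyralis luciferase (10nM final) with 10uM D-luciferin and 10uM ATP (Km levels) in 50mM Tris acetate pH 7.5, 10mM Mg acetate, 0.01% Tween-20, 0.05% BSA; qHTS 6-point titration, ~60 µM downward; luminescence read.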
# NPC1 prom act = NPC1 promoter activation. Huh7 NPC1 promoter luciferase reporter, 24 h. Potency, µM (titrated, usually from 9.22 µM), for inactives: at the highest dose activation, usual class: activators. AID 485313. hit rate 2.4% among 320,000; further: % of control where 0% means no effect; nearly all actives have a fitted effect of over 60% in size
#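 In 1536-well qHTS, Huh7 cells harboring an NPC1 promoter–luciferase construct received compound for 24 h; activation was quantified by luminescence following luciferase reagent addition.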
# An asterisk follows results filed as active; ? = inconclusive; nt = not tested or not shown; [ ] = dose if it differs, or a comment. Unless noted, the call rests on the fitted dose curve; in most records, active means well fitted curve in the direction sought with a large enough effect; inconclusive means small, poorly fitted or top-dose-only effect, or another doubt; inactive means no such curve, though single readings can be large; an effect the other way counts as inactive or inconclusive. Potency means the concentration at half of the fitted maximal effect.
SMILES,SMN2 splice enh,Rab9 prom act,ELG1 genotox,uPA surface inh,FLuc modulator,NPC1 prom act
NS(=O)(=O)c1ccc(-c2ccc(/C=N/NC(=O)c3ccc([N+](=O)[O-])cc3)o2)cc1,nt,2%,-3%,1%,5%,2%
N/C(=N\OC(=O)Cc1ccc(Cl)cc1)c1ccccn1,12%,28%,16µM*,1%,9.5µM*,29%
Cc1ccc(C(=O)NC2CCCCC2)cc1,14µM*,2.5µM*,30%,?,21µM*,2.8µM*
O=C(CSc1ccc(-c2ccco2)nn1)c1ccccc1,18%,?,13%,-2%,27µM*,16%
COc1ccc2c(c1)O[C@@H](c1ccc3c(c1)OCO3)[C@H](OC(=O)N[C@H]1CCCc3ccccc31)C2=O,-4%,nt,nt,nt,nt,nt
COC(=O)c1c(-c2ccccc2)csc1NC(=O)c1ccco1,-1%,?,2.3µM*,-10%,5.4µM*,2.8µM*
CNc1ccc(C(=O)N2CCN(S(=O)(=O)c3ccc4c(c3)OCCCO4)CC2)cc1[N+](=O)[O-],nt,-6%,-14%,-4%,-1%,-5%
COc1cc(/C=C\C(=O)N2CCC=CC2=O)cc(OC)c1OC,-49%[20.6 µM],nt,nt,nt,nt,nt
COc1ccc2c(c1)CCc1sc(NC(=O)c3ccc(C)cc3)nc1-2,-31%,3%,-6%,6%,8.5µM*,0%
CC(NC(=O)c1cnccn1)c1ccc(S(N)(=O)=O)cc1 (stereo not drawn),nt,-5%,1%,-1%,0%,3%
COc1ccc2c(c1)Cc1sc(NC(=O)c3ccco3)nc1-2,11µM*,1.8µM*,13%,-9%,3.4µM*,2µM*
Cc1cc(C)c2oc(-c3cc(NC(=O)Cc4ccccc4)ccc3Cl)nc2c1,-2%,nt,nt,nt,-3%,nt
